Reference: PubChem BioAssay AID2544 (Sanford-Burnham Center for Chemical Genomics, 2010)
In all, about 330,000 compounds went through this assay and about 390 (0.12%) were called active.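 How the source made its calls: active means inhibition reaching a set limit with compound at 10 µM in the primary screen (cut at about 35% in these data); inactive means the rest.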 Many of the other results were omitted from the sample, so actives are more common in it than they were.

Biological target: Intestinal-type alkaline phosphatase (Homo sapiens) (UniProt P09923)
Assay: blockers of intestinal alkaline phosphatase activity – biochemical, luminescence, uHTS, primary screen (AID 2544);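 further: plate controls were DMSO wells with enzyme for no effect and no-enzyme buffer wells for full effect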
Details: purified IAP, CDP-Star luminescence, 30 min; at 10 µM; stronger effect = higher value

Sequence of Intestinal-type alkaline phosphatase (Homo sapiens) (P09923 whole entry, looked up): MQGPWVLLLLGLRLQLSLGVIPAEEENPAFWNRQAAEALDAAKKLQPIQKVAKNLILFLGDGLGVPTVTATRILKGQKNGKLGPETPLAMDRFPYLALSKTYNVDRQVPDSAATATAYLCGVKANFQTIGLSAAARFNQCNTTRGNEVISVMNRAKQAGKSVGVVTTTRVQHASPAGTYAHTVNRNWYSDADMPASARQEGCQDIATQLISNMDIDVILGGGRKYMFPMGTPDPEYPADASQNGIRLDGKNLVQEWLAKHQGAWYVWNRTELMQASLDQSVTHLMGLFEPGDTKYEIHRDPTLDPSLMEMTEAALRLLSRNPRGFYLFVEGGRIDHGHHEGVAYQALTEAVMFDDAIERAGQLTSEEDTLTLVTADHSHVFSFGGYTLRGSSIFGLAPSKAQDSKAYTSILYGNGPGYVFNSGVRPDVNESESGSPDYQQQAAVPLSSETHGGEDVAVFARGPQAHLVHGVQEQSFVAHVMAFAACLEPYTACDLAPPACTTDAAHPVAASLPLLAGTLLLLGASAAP

inhibition, inactive:
c1ccc(-c2nnc3n2NC(c2ccc4c(c2)OCO4)S3)cc1 (configuration not stated) -10.6%, O=C(NC1=NCCS1)[C@H](Cc1ccccc1)N1C(=O)c2ccccc2C1=O 4.4%, FC(F)(F)c1ccnc(Oc2ccc(C3=NCCS3)cc2)c1 10.4%, COC(=O)c1cc2c(ccn2C)n1C 15.7%, CCC(C)N(C(=O)COC(=O)C1C(C(=O)OC)=C(C)NC(C)=C1C(=O)OC)C1CCS(=O)(=O)C1 (configuration not stated) -1.2%, Cn1c(SCc2nc3ccccc3s2)nnc1-c1ccc2c(c1)OCO2 16.7%, COc1ccccc1C(CNC(=O)c1ccc(C)c(S(=O)(=O)N2CCCCC2)c1)N(C)C (configuration not stated) -3.4%, Cc1c(C(=O)OC(C)C)sc(NC(=O)c2cccnc2)c1C#N -1.7%, Cn1c(=O)c2c(nc(N/N=C/c3cccs3)n2Cc2ccc(Br)cc2)n(C)c1=O -142%, CN(CC(=O)Nc1cccc(F)c1)C(=O)C1CC(=O)N(CCc2ccccc2)C1 (configuration not stated) 2.5%, CC1CCCCC1NC(=O)c1cn(C)c2ccc(S(=O)(=O)N3CCOCC3)cc2c1=O (configuration not stated) -21.4%, CC1(C)NC(=O)N(CCCCSc2ccc(Cl)cc2)C1=O -0.2%, CN(Cc1ccccc1Cl)C(=O)C1CCC(=O)N(CCc2cccc(F)c2)C1 (configuration not stated) -4.4%, CCN(CC(=O)Nc1ccc2c(c1)OCCO2)Cc1cc(=O)oc2cc(C)c(C)cc12 5%, CC1CN/C(=C\C(=O)c2ccc(Br)cc2)C(=O)N1 (configuration not stated) -17%, COc1ccc(/C=C2\N=C3CCCN3C2=O)cc1 7.3%, NS(=O)(=O)c1cccc(NC(=O)COC(=O)/C=C/c2ccco2)c1 5.2%, COc1cc([N+](=O)[O-])ccc1NC(=S)N1CCN(c2ccccn2)CC1 6.4%, O=C(CNC(=O)c1cc(=O)[nH]c2ccccc12)Nc1ccc(F)c(F)c1 -5.1%, Cc1cc(C)c2c(Cn3ccnc3)cc(=O)oc2c1 -7%, Cc1c(NC(=O)CN2C(=O)C(=O)N(Cc3ccccc3)C2=O)c(=O)n(-c2ccccc2)n1C 8.1%, COc1ccccc1C(=O)N(C1=NC(C)CS1)c1ccc(Cl)cc1 (configuration not stated) -3%, Cc1ccccc1N1CC(C(=O)Nc2nnc(SCCC3OCCO3)s2)CC1=O (configuration not stated) 18.3%, Cc1ccc(NC(=O)COC(=O)C2C3CC4OC(=O)C2C4C3)cc1Cl (configuration not stated) 5.1%, COc1ccccc1C(=O)OCC(=O)Nc1cccc(S(=O)(=O)NC2=NCCCCC2)c1 19.2%, CSc1ccc(CNC(=O)c2ccc(NC(=O)C3=CSCCO3)cc2)cc1 17.2%, COCCNC(=O)/C(C#N)=C/c1nc(N(C)C)n(-c2ccc(F)cc2)c1Cl 8.4%, CC(C)(C)c1ccc(/C=C2\Oc3c(ccc(O)c3CN3CCN(CCO)CC3)C2=O)cc1 8.9%, CN1CCN(CC(=O)C23CC4CC(CC(C4)C2)C3)CC1 4.5%, COc1ccc(CN2CCC(c3nc4ccc(Cl)cc4[nH]3)CC2)cc1 -27.1%, CC[C@]1(c2ccccc2OC)C(=O)N(C(=O)OC)N1C(=O)OC 8.5%, COc1cc2c(cc1OC)C(C(=O)NCc1ccco1)C1c3ccccc3CCN1C2=O (configuration not stated) -2.9%, COc1ccc(C(C#N)N2N=C(C)CC2(C)C)cc1 (configuration not stated) -6.2%, Cc1ccc2occ(/C=N/NC(=O)c3ccccc3C)c(=O)c2c1 13%, CCc1cc2c(=O)c(-c3ccon3)c(N)oc2cc1OC 6.6%, Cc1cc(C)nc(SCc2nnc(SCC(=O)OC3CCCCC3)o2)n1 -7.3%, O=C(CN(C(=O)c1csnn1)c1ccc(Br)cc1)NC1CCCC1 -3.8%, CC(C)(C)OC(=O)N1CCC(NC(=O)c2[nH]cnc2C(=O)N[C@@H](Cc2ccccc2)C(=O)OCc2ccccc2)CC1 -35.2%, Cc1ccc(CNC(=O)c2cc(-c3ccccc3C)n(CC3CC(c4cccc([N+](=O)[O-])c4)=NO3)n2)cc1 (configuration not stated) 17%, COc1ccc(C(C(=O)NC(C)(C)C)N(C(=O)Cn2nnc3ccccc32)c2ccc(C(C)=O)cc2)cc1O (configuration not stated) -15.8%, COCCNC(=O)/C(C#N)=C/c1cccc(OCc2ccccc2)c1 1.1%, OCCC#Cc1ccc(CN2CCN(Cc3ccsc3)C(CCO)C2)cc1 (configuration not stated) 12.2%, COC(=O)[C@H](C(C)C)n1c(C)c(C(C)=O)c(C(C)=O)c1C -6.9%, CCC(=O)c1ccc(OCC(=O)OCC(=O)NC2CCCCCC2)cc1 8.3%, O=C(NCCCc1ccccc1)C1CCC(CNc2c(N3CCCCC3)c(=O)c2=O)CC1 (configuration not stated) -6.9%, CCOCc1nnc(NC(=O)CCS(=O)(=O)Cc2ccccc2)s1 -9.2%, CN(C(=O)COc1nnc(-c2cccs2)c(-c2cccs2)n1)c1ccccc1 -23.1%, CC(C(=O)N1CCc2ccccc21)N(C)CC(=O)Nc1ccc(F)cc1 (configuration not stated) 22.6%, CC1O[C@@H](OC2C(O)C(C)O[C@H](OC(=O)[C@]34CCC(C)(C)C[C@H]3C3=CCC5[C@@]6(C)CC(O)C(O[C@@H]7OC(CO)C(O)[C@@H](O)[C@@H]7O)[C@@](C)(C(=O)O)C6CC[C@@]5(C)[C@]3(CO)CC4)C2O[C@H]2OC(C)[C@@H](O[C@@H]3OCC(O[C@@H]4OC(CO)C(O)[C@H](O)C4O)[C@@H](O)[C@@H]3O)[C@H](O)C2O)C(O)C(O)C1O (some centres not stated) -8.3%, Cc1ccc(-n2ncc3c(Nc4cccc(C(=O)O)c4)ncnc32)cc1 17.6%, O=C(CSc1nnc(CNC(=O)c2ccc(F)cc2)o1)Nc1ccc2c(c1)OCO2 -13.1%, CCOC(=O)Cc1csc(NC(=O)CN(C)S(=O)(=O)c2ccc3c(c2)CCC(=O)N3)n1 -6.4%, CC(C)C[C@H](NC(=O)[C@@H]1O[C@H]1C(=O)O)C(=O)NCCCCN=C(N)N 14.6%, COc1ccc(Cl)cc1-n1c(=S)sc2c(=O)n(-c3ccc(F)cc3)c(SCC(=O)O)nc21 10.8%, Cc1cccc(-c2nnc(SCC(=O)O)n2Cc2ccccc2)c1 -16.7%, O=C(CCCl)Nc1ccc(S(=O)(=O)NCc2ccco2)cc1 7.1%, CCCCc1ccc(NC(=S)N2CCCC(CO)C2)cc1 (configuration not stated) 7.5%, CCN(C(=O)COC(=O)c1cc(S(=O)(=O)N2CCc3ccccc32)ccc1OC)C1CCS(=O)(=O)C1 (configuration not stated) 8.6%, CCOc1ccccc1NC(=S)N1CCN(c2cccc(C)c2C)CC1 -5.2%, Cc1ccc(OCCNC(=O)CNC(=O)c2ccc(C)c(C)c2)cc1 -7.8%, CCOC(=O)N1CCC(NC(=O)CN2C(=O)COc3ccc(C(C)(C)C)cc32)CC1 -21.5%, CCc1cc(CNC(=O)CC2C(=O)NCCN2CC2CCCCC2)on1 (configuration not stated) -7.8%, O=C(NNC1=C(C(=O)C(F)(F)F)CCC1)c1ccncc1 -34.2%, Cc1ccc(Cl)c(OCC(=O)N2CCc3ccccc3C2)c1 -20.2%

inhibition, active:
CCOC(=O)c1cn[nH]c1NC(=S)Nc1ccccc1 60.8%, COc1cccc(CNS(=O)(=O)c2ccc3c(c2)N(C(C)=O)CCS3)c1 38.6%, CCN1/C(=C\c2ccc3ccccc3[n+]2CC)Sc2cc(C)ccc21 39.8%
